Bioassay records (PubChem)
APE1 inh: APE1 (human) endonuclease inhibition | recombinant APE1, TAMRA/BHQ-2 abasic DNA cleavage fluorescence | Potency, µM (titrated, usually from 65.8 µM), without a hit: top-dose activity change, negative = inhibition, usual class: inhibitors | 350,000 compounds, 0.35% hits | AID 2517;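 note: plate controls were vehicle for no effect and reference inhibitor for full effect; nearly all actives have a fitted effect of over 55% in size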
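Enzyme (0.75 nM final) and test compound are incubated 15 min at room temperature before adding 50 nM quenched THF abasic-site duplex. Cleavage dequenches TAMRA, followed at 525/598 nm over three reads one minute apart.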
POLK inh: DNA polymerase kappa (human) inhibition | Q9UBT6 | purified Pol kappa, fluorescent DNA synthesis assay, 10 min | Potency, µM (series often up to 107 µM), for the others: at the highest dose activity, negative = inhibition, usual class: inhibitors | 400,000 compounds, 0.53% hits | AID 588579; note: % is set by controls: 0 for no effect and ±100 for the full control effect
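Pol kappa 10 nM + cpd, 15 min RT; start w/ substrate 50 nM final; fluorescence kinetic read, 0 and 10 min. Neg ctrl: buffer, no enzyme.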
L3MBTL1 inh: blocks human L3MBTL1. Potency, µM (doses to about 57.1 µM), without a hit: at the highest dose activity, negative = inhibition, usual class: inhibitors. Q9Y468. AlphaScreen L3MBTL1–H3K9me1 peptide binding. 230,000 compounds, 0.66% hits; note: % is set by controls: 0 for no effect and ±100 for the full control effect; nearly all actives have a fitted effect of over 60% in size
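AlphaScreen proximity signal between nickel-chelate acceptor and streptavidin donor beads (final 10 ug/mL) reports binding of 50 nM L3MBTL1 to 75 nM biotin-H3 K9me1 peptide; complex incubated with compounds 30 min at room temperature; cefsulodin titration as control.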
POLI inh: inhibitors of human DNA polymerase iota; Potency, µM (series often up to 115 µM), for inactives: top-dose activity, negative = inhibition, hits mostly inhibitors; 390,000 compounds, 1% hits; AID 588590; Pol iota fluorescent replication assay, 10 min; Q9UNA4
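Pol iota at 10 nM preincubated 15 min with compounds at room temperature; reaction started with fluorescent substrate, 50 nM final. Fluorescence read kinetically at 0 and 10 min; buffer-only wells as negative control.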
Pol beta inh: inhibitors of human DNA polymerase beta. Potency, µM (doses to about 114 µM), for the others: at the highest dose activity change, negative = inhibition, most hits filed as inhibitors. Pol beta primer extension/strand displacement, fluorescence kinetic. P06746. 340,000 compounds, 1.3% hits; note: % is set by controls: 0 for no effect and ±100 for the full control effect
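Kinetic readout of DNA synthesis with strand displacement by Pol beta. Compound and 10 nM enzyme sit 15 min at room temperature; 50 nM substrate starts the reaction, read immediately and at 10 min.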
Pol eta inh: blocks human DNA polymerase eta activity; Q9Y253; 390,000 compounds, 1.2% hits; recombinant Pol eta, fluorescent DNA replication assay; AID 588591; Potency, µM (highest dose often 114 µM), for the others: top-dose activity change, negative = inhibition, hits mostly inhibitors; note: % is set by controls: 0 for no effect and ±100 for the full control effect
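Pol eta (10 nM) was preincubated with compounds for 15 min at room temperature, after which fluorescent replication substrate (50 nM final) was added to start the reaction. Fluorescence was read kinetically at 0 and 10 min.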
Numbers without * were called inactive; ? = inconclusive; · = no result shown; [ ] = dose if it differs, or a comment. This is a sample that favours compounds with a hit; in the whole collection about 2.5% have one here. Calls come from the whole dose curve; as a rule, active = well fitted curve in the direction sought with a large enough effect; inconclusive = small, poorly fitted or top-dose-only effect, or another doubt; inactive = no such curve, though single readings can be large; an effect the other way counts as inactive or inconclusive. Potency is the fitted concentration of half-maximal effect.

SMILES | APE1 inh | POLK inh | L3MBTL1 inh | POLI inh | Pol beta inh | Pol eta inh
COc1ccc(C2=CC3=C(Br)C(=O)C(C)(OC(=O)c4ccco4)C(=O)C3=CO2)cc1 (configuration not stated) | 16% | 79µM* | · | 18µM* | 20µM* | ?
O=C(CCc1ccccc1)N=C1SC2CS(=O)(=O)CC2N1Cc1ccccc1 (configuration not stated) | 6% | -11% | · | 25% | 29% | 2%
COc1c2c(c(C)c3c1C(=O)OC3)O[C@@]1(C)CC[C@@]3(O)C(C)(C)OC(=O)CC[C@]3(C)[C@H]1C2 | ? | -37% | · | ? | ? | 45µM*
O=C(Nc1ccc(C2=NCCN2)cc1)c1ccc(Cl)c(C(=O)Nc2ccc(C3=NCCN3)cc2)c1 | -1% | · | -21% | · | 50µM* | ·
CC1C(=O)N2CCCc3cc(NC(=O)C4CCCCC4)cc1c32 (configuration not stated) | 6% | -1% | 4% | 52% | · | -13%
O=C(/C=C/c1cccs1)NC(=S)NNC(=O)c1ccccc1O | ? | -13% | 35µM* | 27% | 27% | -3%
CCOc1ccc(NC(=O)CSc2nnc3c(n2)[nH]c2ccc(S(=O)(=O)N(C)C)cc23)cc1 | · | -14% | · | 60% | · | ·
CC1C(=O)Nc2ccc(S(=O)(=O)N3CCN(c4cccc(C(F)(F)F)c4)CC3)cc2NC1=O (configuration not stated) | -3% | -10% | · | 35µM* | ? | 0%
CCOC(=O)C(=O)Nc1ccc(S(=O)(=O)Nc2ncccn2)cc1 | -1% | -13% | · | -11% | 89µM* | -5%
C[C@@H]1CCC2[C@@H](C)[C@@H](O)O[C@@H]3O[C@@]4(C)CC[C@@H]1[C@@]23OO4 (some centres not stated) | 7% | -12%[60.1 µM] | · | · | · | ·
O=C(O)c1ccccc1N/C=C\[N+](=O)[O-] | 8% | -19% | · | ? | 25µM* | ?
O=C1c2c(O)cc(O)cc2O[C@H](c2ccc(O)c(O)c2)[C@@H]1O | ? | · | · | · | 3.5µM* | ·
C=CCN1C(=O)/C(=C\C=C2\N(C)c3ccccc3C2(C)C)SC1=S | 3% | -9% | -11% | ? | ? | ?
C[C@H](CO)N1C[C@H](C)[C@@H](CN(C)S(=O)(=O)c2cn(C)cn2)Oc2c(NS(=O)(=O)c3cccs3)cccc2C1=O | 0% | -6% | 3% | 5% | · | -2%
O=C(O)CCc1ccc(-c2ccc(F)cc2)n1CC(=O)O | 7% | -13% | -15% | ? | -3% | 11µM*
c1ccc(-c2nc(-c3ccco3)n3ccccc23)cc1 | 15% | -8% | -28% | -6% | 35µM* | ?
Cc1noc(C)c1CSc1nc2ccccc2nc1NS(=O)(=O)c1ccc(Cl)cc1 | -1% | -9% | 0% | ? | 3% | 79µM*
CCCCCCCCCCCCCCCCCCCCCC(=O)Nc1ccn([C@@H]2O[C@H](CO)[C@@H](O)[C@@H]2O)c(=O)n1 | · | -15%[19.4 µM] | · | · | · | ·
O=C(NCc1ccccc1Cl)c1ccc2c(c1)N(Cc1ccccc1)C(=O)c1ccccc1S2 | · | -4%[60.1 µM] | · | 18% | 10% | -17%
CCc1ccccc1-n1c(-c2ccncc2)n[nH]c1=S | 32µM* | -4% | 22% | -21% | 6% | -14%
O=C(CSc1nc(=O)n2ccccc2n1)NCc1ccc2c(c1)OCO2 | -1% | 5% | 4% | 16% | · | -17%
O=c1cc(CSc2nnnn2-c2ccccc2)nc2sccn12 | -4% | -23% | -8% | ? | -16% | -2%
c1ccc(Nc2nc(-c3ccccc3)nc3ccccc23)cc1 | -13% | 0% | -1%[2.29 µM] | 48% | 38% | -17%
N#Cc1c(N)sc2c1CCCCCC2 | 2% | -13% | -12% | -8% | -22% | -4%
O=C(N/N=C1\C(=O)c2cccc3cccc1c23)c1ccc(O)cc1 | 1% | -9% | -10%[11.4 µM] | 183% | 5.6µM* | ?
CC(=O)C1=C(C)Nc2ncnn2C1c1ccc(Br)cc1 (configuration not stated) | 17% | -3% | · | -16% | -11% | -15%
N#C/C(=C/c1ccco1)C(N)=S | ? | -8% | ? | ? | 20µM* | -10%
O=C(CS(=O)(=O)Cc1ccccc1)c1ccccc1 | · | · | · | · | · | -8%
